# Laboratory results reported in PubChem BioAssay (NCATS).
# Records with an inconclusive call do not appear. The source made the active and inactive calls. Unless noted, calls follow the shape of the dose curve; as a rule, active = well fitted curve in the direction sought with a large enough effect; inconclusive = small, poorly fitted or top-dose-only effect, or another doubt; inactive = no such curve, though single readings can be large; an effect the other way counts as inactive or inconclusive.
# Experiments:
# [1] = qHTS profiling of the MIPE4 collection as inhibitors of Plasmodium falciparum (3D7) proliferation (AID 743344; call rule not given here;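 also: scaled between DMSO vehicle wells and 0.29 µM artemisinin as full inhibition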); details: P. falciparum 3D7 in erythrocytes, SYBR Green DNA fluorescence, 72 h; at 28.5 µM unless noted
# Summary of the method: (§1)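 Erythrocytes infected with P. falciparum (0.3% parasitemia, 2.5% hematocrit) incubated with compounds 72 h at 37 C, 5% CO2. Lysis with saponin/Triton buffer containing SYBR Green I, overnight at room temperature in the dark; DNA fluorescence (485/535 nm) normalised to 0.29 uM artemisinin and DMSO.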
# [2] = qHTS profiling of the MIPE4 collection as inhibitors of Plasmodium falciparum (DD2) proliferation (AID 743345; call rule not given here); details: P. falciparum Dd2 in erythrocytes, SYBR Green DNA, 72 h; at 28.5 µM unless noted
# Summary of the method: as §1
# [3] = qHTS profiling of the MIPE4 collection as inhibitors of Plasmodium falciparum (DD2) proliferation (Rep 2) (AID 743346; call rule not given here); details: P. falciparum Dd2 in erythrocytes, SYBR Green DNA, 72 h; at 28.5 µM unless noted
# Summary of the method: as §1
# [4] = qHTS profiling of the MIPE4 collection as inhibitors of Plasmodium falciparum (HB3) proliferation (AID 743347; call rule not given here;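 also: plate controls were DMSO vehicle wells for no effect and artemisinin wells for full effect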); details: P. falciparum HB3 in erythrocytes, SYBR Green DNA, 72 h; at 28.5 µM unless noted
# Summary of the method: as §1
# [5] = High-throughput drug toxicity screening in the BPDCN cell line Gen2.2 (AID 1224824; call rule not given here); details: Gen2.2 BPDCN cells; at 45.8 µM (top of the series) unless noted
# Summary of the method: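 Gen2.2 cells (500/well) in phenol red-free RPMI with 10% FBS were exposed to compounds for 48 h at 37 °C, 5% CO2. Viability was read by CellTiter-Glo luminescence and normalized to DMSO (100%) and 9.2 uM bortezomib (0%).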
# [6] = High-throughput drug toxicity screening in the BPDCN cell line Cal-1 (AID 1224825; call rule not given here); details: Cal-1 BPDCN cell viability, qHTS; at 45.8 µM (top of the series) unless noted
# Summary of the method: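 Exponentially growing Cal-1 cells, 500 per well in phenol red-free RPMI with 10% FBS, were exposed to compounds for 48 h at 37 °C, 5% CO2. Viability was read by CellTiter-Glo luminescence and normalised to DMSO (100%) and 9.2 uM bortezomib (0%).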
# [7] = qHTS assay for measurement of the activity of small molecule inhibitors on Zika virus induced Caspase-3 activity in human iPSC derived neural progenitor cells (hNPCs) (AID 1224857); also: nearly all actives have a fitted effect of over 65% in size; also: potency is read from the fitted curve at half-maximal effect
# Summary of the method: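 After overnight (16–20 h) culture at 350 cells/well, hNPCs get compound, then ZIKV 2 FFU/cell one hour later. Six hours on, Caspase-Glo 3/7 is added and luminescence measured.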
# [8] = qHTS assay for measurement of the activity of small molecule inhibitors on Zika virus induced Caspase-3 activity in human astrocytoma cells (AID 1224859);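 also: plate controls were ZIKV-infected untreated cells for no effect and uninfected cells for full effect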
# Summary of the method: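 Inhibition of Zika-induced caspase-3/7 activity: SNB-19 cells, 1 h compound pretreatment, ZIKV 2 FFU/cell for 6 h at 37 C, Caspase-Glo luminescence read-out.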
# [9] = qHTS Screen of the MIPE 4.0 Collection Against Ewings Sarcoma (RDES) (AID 1259252); also: nearly all actives have a fitted effect of over 35% in size; also: potency is read from the fitted curve at half-maximal effect
# Summary of the method: (§2)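 Measured: ATP luminescence (CellTiter-Glo) 10 min after reagent addition, following 48 h drug treatment. Relative luciferase units converted to percent activity, with no-cell wells as full and DMSO wells as zero inhibition.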
# [10] = qHTS Screen of the MIPE 4.0 Collection Against Ewings Sarcoma (TC71) (AID 1259253); also: nearly all actives have a fitted effect of over 40% in size; also: potency is read from the fitted curve at half-maximal effect
# Summary of the method: as §2
# [11] = qHTS Screen of the MIPE 4.0 Collection Against Ewings Sarcoma (EW8) (AID 1259255); also: nearly all actives have a fitted effect of over 35% in size; also: potency is read from the fitted curve at half-maximal effect;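 as to viability: 100% = DMSO-treated cells and 0% = medium-only wells without cells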
# Summary of the method: as §2
# [12] = qHTS Screen of the MIPE 4.0 Collection Against Ewings Sarcoma (TC32) (AID 1259256); also: nearly all actives have a fitted effect of over 45% in size; also: potency is read from the fitted curve at half-maximal effect
# Summary of the method: as §2
# [13] = qHTS assay to identify small molecule inhibitors of chordoma cells - UCH-2 (AID 1259356); also: % is scaled to controls: 0 for no effect and ±100 for the full control effect
# [14] = qHTS profiling for inhibitors of Plasmodium falciparum (3D7) proliferation (AID 743322; call rule not given here;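 also: infected erythrocytes exposed to compound for 72 h before lysis; 100% = DMSO vehicle wells and 0% = 0.29 µM artemisinin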); details: P. falciparum 3D7 proliferation; at 28.7 µM (top of the series)
# Summary of the method: as §1
# [15] = qHTS profiling for inhibitors of Plasmodium falciparum (DD2) proliferation (AID 743323; call rule not given here); details: lower = more inhibition; at 28.7 µM (top of the series)
# Summary of the method: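 Parasite proliferation measured via DNA-dye fluorescence, as uninfected erythrocytes lack DNA. Cultures at 0.3% parasitemia and 2.5% hematocrit incubated 72 h with compound; signal scaled between vehicle and 0.29 uM artemisinin wells.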
# [16] = qHTS profiling for inhibitors of Plasmodium falciparum (HB3) proliferation (AID 743324); details: Plasmodium falciparum HB3 blood-stage proliferation; at 28.7 µM (top of the series);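 also: 100% = DMSO vehicle wells and 0% = artemisinin-treated control wells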
# Summary of the method: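 P. falciparum HB3 grown in erythrocytes (0.3% parasitemia, 2.5% hematocrit final) with compound for 72 h at 37 C, 5% CO2. Parasite DNA detected by SYBR Green after saponin/triton lysis overnight; normalized to 0.29 uM artemisinin and DMSO.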
# [17] = Identifying Small Molecule Inhibitors of Pancreatic Cancer Stem Cells (A2780, Spheroid) (AID 1259357); details: Potency: A2780 spheroid viability;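 also: compound exposure lasted 48 h before the ATP luminescence read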; also: potency is read from the fitted curve at half-maximal effect
# Summary of the method: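 Monolayer and spheroid cultures are compared. Spheroids form over 14 days in stem cell medium on hydrogel-coated low-attachment plates, then are exposed to compound for 48 h before CellTiter-Glo luminescence.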
# [18] = Identifying Small Molecule Inhibitors of Pancreatic Cancer Stem Cells (SN12C, Adherent) (AID 1259358);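 also: cell survival measured after 48 h of compound exposure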; also: potency is read from the fitted curve at half-maximal effect
# Summary of the method: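 After a 4 h attachment period, compounds were pinned into wells and cultures held 48 h under standard incubator conditions. Viability was then measured as CellTiter-Glo luminescence following 10 min at room temperature.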
# [19] = Identifying Small Molecule Inhibitors of Pancreatic Cancer Stem Cells (Panc1, Spheroid) (AID 1259359);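 also: potency is read from the fitted curve at half-maximal effect; compound exposure lasted 48 h before reading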
# Summary of the method: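 Adherent (2D) versus sphere (3D) formats; spheres generated 14 d in SCM beforehand. Compound transferred by pin tool after 4 h, 48 h incubation, CellTiter-Glo endpoint.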
SMILES,"parasite growth, % of DMSO control [1] [%]","parasite growth remaining, % of DMSO control (lower = more inhibition) [2] [%]","parasite growth, % of control (lower = inhibition) [3] [%]","growth, % of control [4] [%]","cell viability, % of control (lower = more cytotoxic) [5] [%]",viability (% of control) [6] [%],Potency [7],Potency [8],Potency [9],Potency [10],Potency [11],Potency [12],outcome [13],remaining parasite growth % (stronger effect = lower value) [14] [%],"activity, percent of control [15] [%]","remaining proliferation (% of control), lower = more inhibition [16] [%]",Potency [17],Potency [18],Potency [19]
CC[C@H]1CN2CCc3cc(OC)c(OC)cc3[C@H]2C[C@@H]1C[C@@H]1NCCc2cc(OC)c(OC)cc21,4.96,6.45,7.29,3.29,8.8,6.78,inactive,inactive,93.5 nM (active),59 nM (active),66.2 nM (active),74.3 nM (active),inactive,,,,,,
CC1=C(CO)C(=O)O[C@@H]([C@@H](C)[C@H]2CC[C@H]3[C@@H]4C[C@H]5O[C@]56[C@@H](O)C=CC(=O)[C@]6(C)[C@@H]4CC[C@]23C)C1,6.08,7.1,7.54,3.14,3.38,1.9,9350 nM (active),inactive,526 nM (active),526 nM (active),264 nM (active),209 nM (active),,-1.7,-0.497,-0.146,935 nM (active),5260 nM (active),1050 nM (active)
COc1ccc(OC)c(-c2nnc3ccc(-c4ccc(OC)c(O[C@@H]5CCOC5)c4)nn23)c1,5.33,6.53,16,8.79,6.73,3.56,inactive,inactive,16600 nM (active),16600 nM (active),11800 nM (active),16600 nM (active),,-0.0314,0.138,0.357,,20900 nM (active),
CCN(CC)CCCCNc1ncc2cc(-c3cc(OC)cc(OC)c3)c(NC(=O)NC(C)(C)C)nc2n1,5.7,9.87,8,5.53,4.8,1.79,inactive,inactive,20900 nM (active),16600 nM (active),18700 nM (active),16600 nM (active),,-0.484,1.21,0.178,,14800 nM (active),18700 nM (active)
CC=C1NC(=O)[C@H]2CSSCCC=C[C@H](CC(=O)N[C@H](C(C)C)C(=O)N2)OC(=O)[C@H](C(C)C)NC1=O,5.8,8.63,12.2,8.43,5.71,4.69,inactive,inactive,14.8 nM (active),20.9 nM (active),18.7 nM (active),14.8 nM (active),,95.6,92.5,98.4,,5.3 nM (active),
CCOC(=O)C1=C(C)NC2=C(C(=O)CC(C)(C)C2)C1c1ccc(-c2ccccc2)cc1 (stereo not drawn),,,,,5.24,4.47,inactive,inactive,26400 nM (active),26400 nM (active),29600 nM (active),23500 nM (active),,,,,,,
CC(=O)OCC(=O)[C@@]1(O)[C@H](C)C[C@H]2[C@@H]3C=C(C)C4=Cc5c(cnn5-c5ccccc5)C[C@]4(C)[C@@H]3[C@@H](O)C[C@@]21C,6.78,6.63,21.4,10.8,102,45.8,inactive,inactive,6620 nM (active),6620 nM (active),7430 nM (active),5900 nM (active),,-0.774,-0.0557,-1.72,inactive,inactive,14800 nM (active)
CC1(C)O[C@@H]2C[C@@H]3[C@H]4C[C@@H](F)C5=CC(=O)C=C[C@]5(C)[C@@]4(F)[C@@H](O)C[C@]3(C)[C@]2(C(=O)CO)O1,53.6,97,53.7,76,45.3,54.5,inactive,inactive,inactive,inactive,inactive,inactive,inactive,,,,,,
COc1cc(=C2C=c3ccccc3=N2)[nH]c1=Cc1[nH]c(C)cc1C,,7.38,15.9,5.2,17.7,3.02,inactive,inactive,1870 nM (active),469 nM (active),2350 nM (active),1180 nM (active),,2.05,1.12,1.42,20900 nM (active),,1480 nM (active)
CCOc1cc2ncc(C#N)c(Nc3ccc(F)c(Cl)c3)c2cc1NC(=O)C=CCN(C)C,8.27,7.41,9.55,4.45,17.3,9.88,inactive,inactive,105 nM (active),132 nM (active),132 nM (active),132 nM (active),,-0.461,3.39,0.199,,209 nM (active),16600 nM (active)
COC(=O)C1=C(C)NC(C)=C(C(=O)OCCN2CCN(C(c3ccccc3)c3ccccc3)CC2)C1c1cccc([N+](=O)[O-])c1 (stereo not drawn),19.8,45.6,43.1,18.9,126,108,inactive,inactive,inactive,inactive,inactive,inactive,inactive,,,,,,
CC(=O)c1c(C)c2cnc(Nc3ccc(N4CCNCC4)cn3)nc2n(C2CCCC2)c1=O,5.54,6.84,9.82,2.45,8.1,3.89,inactive,inactive,18700 nM (active),5260 nM (active),20900 nM (active),14800 nM (active),,0.348,4.74,0.446,inactive,,
CC[C@@H]1C(=O)N(C)c2cnc(Nc3ccc(C(=O)NC4CCC(N5CCN(CC6CC6)CC5)CC4)cc3OC)nc2N1C(C)C (stereo partly drawn),4.79,5.71,17.4,6.88,2.88,3.23,inactive,inactive,105 nM (active),118 nM (active),74.3 nM (active),66.2 nM (active),,-0.343,1.64,,inactive,1320 nM (active),9.3 nM (active)
